tested on: Scedosporium aurantiacum CBS 136046; experiment: growth inhibition relative to DMSO control (OD600); higher = more antifungal activity, active = 80 or more; extreme values may be limits of the assay; conditions: 5 µM; 72 h; 37 °C
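Note: conidia screened in RPMI 1640 medium under 5% CO2, growth read by spectrophotometer, medium with 0.5% DMSO serving as the untreated reference.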

Growth inhibition, inactive:
CN(Cc1ccc(C(C)(C)C)cc1)Cc1cccc2ccccc12 37.7%
Nc1nc(=O)[nH]cc1F 0.0511%
COc1ccc(CNC(=O)C2CCN([C@H](C)c3cccc4ccccc34)CC2)cc1 9.67%
O=C(Nc1nnc(-c2ccccc2)o1)c1ccc(F)cc1 31.3%
C[C@H](NC(=O)C(=O)Nc1ccccc1C(C)(C)C)C(=O)N[C@@H](CC(=O)O)C(=O)COc1c(F)c(F)cc(F)c1F 11.6%
CONC(=N)c1ccc(-c2ccc(-c3ccc(C(=N)NOC)cc3)o2)cc1 29.9%
CCc1nc2ccccn2c1C(=O)NCc1ccccc1 13%
CCOc1noc2cc(OCCC3CCN(c4ccc(C)nn4)CC3)ccc12 37.3%
Cc1nc(Nc2ccc(F)cc2)nc(N2CCc3ccccc3C2C)c1C (stereo not drawn) 25.2%
CCc1cc(O)c(Oc2ccc(C(N)=O)cc2F)cc1F 29.4%
O=C(O)c1ccccc1Sc1ncnc2sc3c(c12)CCC3 1.9%
CN(C)CCCNC(=O)c1ccc(-c2cc(O)c3ncccc3c2)cc1 11.4%
Nc1cnn(C2OC(CO)C(O)C2O)c(=O)n1 (stereo not drawn) 8.41%
Cc1nc(-c2ccc(C3N(C)c4ccc(F)cc4C(=O)N3c3ccccc3)s2)cs1 (stereo not drawn) 15%
NNC(=O)c1ccncc1 3.54%
CC(C)(C)c1ccc(OCCn2nc(C(=O)O)c3ccccc3c2=O)cc1 16.2%
COc1cc(Cc2cnc(N)nc2N)cc(OC)c1OC 0.169%
CNCC(=O)OCc1cccnc1N(C)C(=O)OC(C)[n+]1cnn(C[C@](O)(c2cc(F)ccc2F)[C@@H](C)c2nc(-c3ccc(C#N)cc3)cs2)c1 (stereo partly drawn) 59.5%
N=C(N)c1ccc(COc2ccc(Cl)cc2)cc1 19.9%
Nc1nc(C(F)(F)F)cc2c1[nH]c(=O)n2Cc1ccccc1 18.8%
CN1CCN(c2ccc3[nH]c(-c4ccc5[nH]c(-c6ccc(O)cc6)nc5c4)nc3c2)CC1 11.7%
Cc1ncc([N+](=O)[O-])n1CC(C)O (stereo not drawn) 22.7%
O=C(O)C(Cc1c[nH]c2ccccc12)N1C(=O)c2ccccc2C1=O (stereo not drawn) 19.9%
O=[N+]([O-])/C(Br)=C/c1ccc(Br)o1 0.879%
COc1cc(Cc2cc(N)nc(N)n2)cc(OC)c1OC 11.7%
Oc1cc(-c2cccc3ccccc23)[nH]n1 7.34%
CS(=O)(=O)c1ccc(Oc2ccc(Cl)cc2)cc1 15.2%
Cc1c(CN(C)C(=O)/C=C/c2cnc3c(c2)C(C)(C)C(=O)N3)oc2ccccc12 19.3%
Cc1c(OCC(F)(F)F)ccnc1C[S+]([O-])c1nc2ccccc2[nH]1 (stereo not drawn) 39.8%
NC(=O)c1nccn([C@@H]2O[C@H](CO)[C@@H](O)[C@H]2O)c1=O 2%
N=C(N)NCCCCC(=O)Nc1cc(C(F)(F)F)cc(NC(=O)c2cc(C(=O)Nc3cc(C(F)(F)F)cc(NC(=O)CCCCNC(=N)N)c3O[C@@H]3CCNC3)ncn2)c1O[C@@H]1CCNC1 37.1%
O=c1oc2ccc(Br)cc2cc1CSc1ncc[nH]1 18.7%
Nc1cc(-c2nc3ccccc3[nH]2)n[nH]c1=O 1.56%
CCCCc1ccc(S(=O)(=O)Nc2cc(C)on2)cc1 2.13%
O=C(/C=C\n1cnc(-c2cc(C(F)(F)F)cc(C(F)(F)F)c2)n1)NNc1ccccn1 24.4%
COc1cc(C2C3=C(CC(C)(C)CC3=O)Nc3ccccc3N2C(C)=O)ccc1OCc1ccccc1 (stereo not drawn) 0.481%
Cc1[nH]c2ccccc2c1CCNCc1ccc(/C=C/C(=O)NO)cc1 26.8%
COc1cc(C)c2c(Oc3cccc(C(F)(F)F)c3)c(OC)cc(NC(C)CCCN)c2n1 (stereo not drawn) 33.4%
